Measurements reported in PubChem BioAssay AID1159580 (chemical genetic matrix, 2015).
The whole screen tested about 5,500 compounds, of which about 2,000 (36%) were called active. Roughly 18% stayed inconclusive and do not appear here. Cut-off read from the data, not from the text of the source: active = normalized growth mostly below about 0.91 (no sharp cut-off); inconclusive = no clear call, values can overlap the other calls; inactive = mostly above about 0.92. Some of the results follow.

Experiment: chemical genetic growth profiling, strain panel (AID 1159580);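 note: tested at 20 µM; growth read once vehicle control cultures reached saturation at 30 °C; 1 = growth at the plate median or of vehicle wells; lower values mean less growth of the strain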
Conditions: S. cerevisiae deletion strains, growth OD

Measured: normalized growth

CC1CN(S(=O)(=O)c2cccc3cnccc23)CCN1 (stereo not drawn)
inactive: locus YAL040C, strain CLN3, active compounds read low 1.01 | locus YCL061C, strain MRC1 (second series), active compounds read low 1.01 | locus YDR363W, strain ESC2, active compounds read low 1.02 | locus YER002W, strain NOP16, active compounds read low 1 | locus YGR078C, strain PAC10, active compounds read low 1.02 | locus YJR075W, strain HOC1, active compounds read low 0.996 | locus YMR307W, strain GAS1, active compounds read low 0.997 | locus YNL128W, strain TEP1, active compounds read low 1.01 | locus YNL153C, strain GIM3, active compounds read low 1.01 | locus YNL175C, strain NOP13, active compounds read low 1.01 | locus YNL197C, strain WHI3, active compounds read low 1.01 | locus YNL224C, strain SQS1, active compounds read low 1.03 | locus YNL322C, strain KRE1, active compounds read low 0.999 | locus YOR083W, strain WHI5 (second series), active compounds read low 1.02 | locus YPL055C, strain LGE1, active compounds read low 1.02 | locus YPL241C, strain CIN2, active compounds read low 1

NC(=O)c1ccc(N)nc1
inactive: locus YAL021C, strain ccr4, active compounds read low 0.994 | locus YAL026C, strain drs2, active compounds read low 1.01 | locus YAL030W, strain snc1, active compounds read low 0.982 | locus YBR009C, strain hhf1, active compounds read low 0.99 | locus YBR023C, strain chs3, active compounds read low 0.995 | locus YBR171W, strain sec66, active compounds read low 1.02 | locus YBR231C, strain swc5, active compounds read low 0.989 | locus YBR279W, strain paf1, active compounds read low 0.982 | locus YCL011C, strain gbp2, active compounds read low 1 | locus YCL016C, strain dcc1, active compounds read low 1 | locus YCL069W, strain vba3, active compounds read low 1.01 | locus YCR088W, strain abp1, active compounds read low 1.01 | locus YDL005C, strain med2, active compounds read low 0.987 | locus YDL040C, strain nat1, active compounds read low 0.988 | locus YDR001C, strain nth1, active compounds read low 1.01 | locus YDR069C, strain doa4, active compounds read low 0.981 | locus YDR137W, strain rgp1, active compounds read low 1 | locus YDR159W, strain sac3, active compounds read low 0.978 | locus YDR195W, strain ref2 0.942 | locus YDR297W, strain sur2, active compounds read low 0.999 | locus YDR334W, strain swr1, active compounds read low 0.99 | locus YDR335W, strain msn5, active compounds read low 1 | locus YDR392W, strain spt3, active compounds read low 1 | locus YEL003W, strain gim4, active compounds read low 1 | locus YEL037C, strain rad23, active compounds read low 1.01 | locus YEL061C, strain CIN8 (second series), active compounds read low 1 | locus YER015W, strain faa2, active compounds read low 0.997 | locus YER016W, strain bim1, active compounds read low 0.997 | locus YER111C, strain swi4, active compounds read low 1.01 | locus YER155C, strain BEM2 (second series), active compounds read low 1.01 | locus YFR010W, strain ubp6, active compounds read low 1 | locus YGL167C, strain pmr1, active compounds read low 0.999 | locus YGL173C, strain kem1, active compounds read low 0.993 | locus YGL227W, strain vid30, active compounds read low 1.01 | locus YGL240W, strain doc1, active compounds read low 1 | locus YGL253W, strain hxk2, active compounds read low 1.01 | locus YHR013C, strain ard1, active compounds read low 0.979 | locus YHR027C, strain rpn1, active compounds read low 0.998 | locus YHR030C, strain SLT2, active compounds read low 1.03 | locus YHR079C, strain IRE1, active compounds read low 1.02 | locus YHR142W, strain chs7, active compounds read low 1.01 | locus YJL092W, strain hpr5, active compounds read low 1 | locus YJL095W, strain BCK1 (second series), active compounds read low 0.989 | locus YJL095W, strain BCK1, active compounds read low 1.03 | locus YJL115W, strain asf1, active compounds read low 1 | locus YJL129C, strain trk1, active compounds read low 1.01 | locus YJL154C, strain vps35, active compounds read low 0.995 | locus YJL164C, strain tpk1, active compounds read low 0.978 | locus YJL166W, strain qcr8, active compounds read low 1.01 | locus YJR066W, strain TOR1, active compounds read low 0.951 | locus YKL160W, strain elf1, active compounds read low 0.975 | locus YKR026C, strain gcn3, active compounds read low 1.01 | locus YKR091W, strain srl3, active compounds read low 0.997 | locus YLL001W, strain dnm1, active compounds read low 1.01 | locus YLL026W, active compounds read low 0.999 | locus YLL041C, strain sdh2, active compounds read low 1 | locus YLR027C, strain aat2, active compounds read low 1.01 | locus YLR113W, strain HOG1, active compounds read low 1.02 | locus YLR221C, strain rsa3, active compounds read low 0.995 | locus YLR258W, strain gsy2, active compounds read low 1 | locus YLR262C, strain YPT6 (second series), active compounds read low 1.01 | locus YLR320W, strain mms22, active compounds read low 0.995 | locus YLR342W, strain FKS1, active compounds read low 0.996 | locus YLR357W, strain rsc2, active compounds read low 0.967 | locus YLR370C, strain arc18, active compounds read low 1 | locus YLR384C, strain iki3, active compounds read low 0.986 | locus YML120C, strain ndi1, active compounds read low 0.987 | locus YMR058W, strain fet3, active compounds read low 0.999 | locus YMR125W, strain sto1, active compounds read low 1.01 | locus YMR129W, active compounds read low 0.983 | locus YMR205C, strain PFK2, active compounds read low 0.998 | locus YMR231W, strain pep5, active compounds read low 1 | locus YNL071W, strain lat1, active compounds read low 0.99 | locus YNL183C, strain NPR1, active compounds read low 0.961 | locus YNL209W, strain ssb2, active compounds read low 0.996 | locus YNL248C, strain rpa49, active compounds read low 1.01 | locus YNL322C, strain KRE1 (second series), active compounds read low 0.986 | locus YNR049C, strain mso1, active compounds read low 1.01 | locus YOR001W, strain rrp6, active compounds read low 0.997 | locus YOR070C, strain gyp1, active compounds read low 0.993 | locus YOR080W, strain dia2, active compounds read low 0.993 | locus YOR083W, strain WHI5, active compounds read low 1 | locus YOR106W, strain vam3, active compounds read low 1.01 | locus YOR231W, strain MKK1, active compounds read low 1.05 | locus YOR265W, strain rbl2, active compounds read low 0.993 | locus YOR270C, strain vph1, active compounds read low 1.02 | locus YOR290C, strain snf2, active compounds read low 1.01 | locus YPL051W, strain arl3, active compounds read low 0.993 | locus YPL078C, strain atp4, active compounds read low 1 | locus YPL106C, strain sse1, active compounds read low 0.992 | locus YPL240C, strain hsp82, active compounds read low 0.993 | locus YPL256C, strain CLN2, active compounds read low 1.03
